Source: PubChem (several laboratories)
HSP90 inh: HSP90 inhibitors, primary screen, cell lysate, luminescence. hit rate 0.91% among 290,000. inhibition, % at 5.6 µM. Heat shock protein HSP 90 (rabbit reticulocyte lysate; luciferase refolding). Rabbit reticulocyte lysate, luciferase refolding luminescence, 3 h;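 active = inhibition above the screen-wide mean plus 3 SD, computed separately per campaign, cut at about 16% in these data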;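 also: 0% = DMSO wells and 100% = 60 µM geldanamycin wells; inhibitors lower the luminescence because luciferase stays unfolded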
PPC-1+TRAIL kill: compounds killing PPC-1 cancer cells with TRAIL present, primary screen, TRAIL potentiator project, ATPLite luminescence, uHTS. PPC-1 cells + TRAIL, ATPLite viability luminescence. cell killing (% activity), % at 4 µM or 5 µM. hit rate 0.41% among 220,000;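 active = cell killing above 50% in the first pass at 4 µM, then a duplicate retest at 5 µM averaging 50% or more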;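 also: plate controls were cells with TRAIL plus DMSO for no effect and medium-only wells lacking cells for full effect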
TROY NFkB inh: inhibitors of TROY-driven NF-kB signaling, primary screen, Q293 LMP1-TROYcd cells, NF-kB luciferase, uHTS | AID 1347056, 2019 | hit rate 0.98% among 360,000 | Q293 LMP1-TROYcd NF-kB luciferase reporter, 4 h | inhibition, % at 10 µM;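 active = compounds whose plate-normalised and pattern-corrected inhibition of the luciferase reporter signal at the single screening dose is 50% or more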
TWEAK Fn14 block: inhibitors of TWEAK-Fn14 signaling, primary screen, luciferase reporter cells, uHTS; AID 1159606, 2016; hit rate 2% among 360,000; TWEAK-stimulated Fn14 reporter cells, luciferase luminescence, 8 h; inhibition, % at 10 µM; in the data active = inhibition above about 50%
C8 TRAIL sens: viability loss with TRAIL in NB7+C8 cells, primary screen, TRAIL sensitizer project, cell-based, ATPlite luminescence; inhibition (viability loss, TRAIL sensitization), % at 10 µM; hit rate 1% among 360,000; AID 624354, 2012;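 active = compounds causing at least 50% loss of cell viability in the single-dose screen, relative to plate controls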
Platelet DG rel: inhibitors of platelet dense granule secretion, primary screen, cell-based, MLPCN, human platelets; human platelet-rich plasma, SFLLRN dense granule ATP release, luminescence; inhibition, %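 (compounds screened at 7.5 µM in platelet-rich plasma)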; hit rate 0.22% among 300,000; AID 1663, 2009;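 active = mean replicate score, as percent of positive control, at or above 50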
* hit, by the source's call; / = not tested or not shown. Hits are enriched below; roughly 3.5% of the tested compounds scored in any of these assays.

SMILES | HSP90 inh | PPC-1+TRAIL kill | TROY NFkB inh | TWEAK Fn14 block | C8 TRAIL sens | Platelet DG rel
O=C(N/N=C\c1ccccn1)C1COc2cc3ccccc3cc2O1 (stereo not given) | 2 | 18 | -11 | 73* | 18 | 0
COc1ccc(CCNC(=O)CCC2COc3ccccc3O2)cc1OC (stereo not given) | 3 | -36 | 12 | -8 | 6 | 7
O=C(Nc1ccnn1C1CCN(C(=O)c2cnsn2)CC1)c1cccc(F)c1 | -2 | / | -16 | -18 | 14 | 11
COc1ccccc1C(=O)Nc1ccc(N2CCN(C(C)=O)CC2)cc1 | -4 | 15 | -12 | -7 | 3 | 0
O=C(O)c1nc(-c2ccccc2)n(-c2ccccc2)n1 | 0 | 17 | 0 | 5 | -2 | -2
COc1cc(-c2cc(NC=O)c3ncc(-c4cccc(C(F)(F)F)c4)n3c2)cc(OC)c1OC | / | / | 2 | -5 | 40 | /
COc1ccc(CCNc2oc(COc3ccc(Br)cc3)nc2C#N)cc1OC | -2 | 16 | 59* | 25 | -1 | -2
COc1cccc(C(=O)Nc2nnc(SCC(=O)NC3CCCC3)s2)c1 | -3 | / | -12 | -9 | 57* | 7
CC1=NNC(=O)/C1=C\c1cn(-c2ccccc2)nc1-c1cccs1 | -2 | 35 | 88* | 109* | 39 | 4
COc1cc(OC)c2c(-c3cccc(-c4ccc(OC)c(OC)c4)c3)cc(=O)oc2c1 | / | / | 16 | 97* | 11 | /
CCCc1cc(NC(=O)COC(=O)c2nccnc2N)n(-c2ccccc2)n1 | / | / | -1 | -1 | -10 | /
COc1cc(C(=O)COC(=O)c2ccc3c(c2)OCCO3)cc(OC)c1OC | / | / | 7 | 17 | -3 | /
NC(N)=N/N=C/c1ccc(OCc2ccccc2)c(OCc2ccccc2)c1 | 8 | / | 16 | -12 | 32 | 9
O=C(O)C1CCC(=O)N1Cc1ccc(F)cc1 (stereo not given) | -3 | 0 | 7 | 50* | -20 | 5
CC(=O)Nc1ccccc1C | / | / | 3 | 9 | 4 | /
Cc1nc(NC(=O)/C=C/c2ccccc2)n[nH]1 | 0 | 1 | 1 | 86* | 1 | 2
Cc1ccc(OCCOC(=O)CCc2nc3ccccc3c(=O)[nH]2)cc1 | -3 | 5 | 4 | 3 | -4 | 0
O=C(Nc1ccc(-c2csc(Nc3cccc(C(F)(F)F)c3)n2)cc1)c1ccccc1 | / | 26 | -2 | 65* | 23 | -5
COc1ccc(-c2ccc3oc(-c4ccsc4)cc(=O)c3c2)cn1 | / | / | 63* | -25 | 28 | /
CN(C)c1ccc2c(=O)c3ccccc3oc2n1 | / | / | -27 | 55* | 44 | /
CC(C)C[C@@H]1NC(=O)[C@H](Cc2ccccc2)N(C)C(=O)[C@H](C)NC(=O)c2ccccc2NC(=O)[C@H](Cc2ccc(O)cc2)N(C)C1=O | / | 6 | -3 | 26 | 25 | -4
O=C(O)/C=C/c1cccc(NC(=O)c2ccccc2)c1 | 6 | 18 | -2 | 0 | -8 | 64*
Cc1ccc(S(=O)(=O)Nc2cc(-c3nn(C)c(=O)c4ccccc34)ccc2N2CCOCC2)cc1 | -1 | 10 | 28 | 43 | 6 | -4
COCCNC(=O)C(=O)c1c(-c2ccccc2)[nH]c2ccccc12 | 0 | -15 | -12 | 11 | -1 | -11
[O-]/C(=C(\C(=S)Nc1cccc2ccccc12)[n+]1ccccc1)c1ccc(OC(F)F)cc1 | 4 | 13 | 82* | 43 | 1 | /
SMILES | HSP90 inh | PPC-1+TRAIL kill | TROY NFkB inh | TWEAK Fn14 block | C8 TRAIL sens | Platelet DG rel
c1ccc(-c2cn3nc(-c4ccccc4)sc3n2)cc1 | / | / | 61* | 86* | 85* | 34
Cc1n(CC(O)COC2CCCCC2)c2ccccc2[n+]1C (stereo not given) | -3 | 26 | / | 76* | 5 | -18
Sc1ccccc1N=Cc1cccs1 | / | / | -23 | -13 | 4 | /
CCOC(=O)c1c(C)c(C(=O)Nc2ccc3c(c2)OCO3)c(C)n1C | -2 | 10 | -30 | -29 | 4 | -6
O=S(=O)(c1ccccc1)N1CCN(c2cc(-c3ccccc3)nc3ncnn23)CC1 | -1 | -5 | 32 | 70* | 37 | 8
COc1ccccc1C(CNc1ccc(S(=O)(=O)N2CCCC2)cc1[N+](=O)[O-])N(C)C (stereo not given) | 1 | / | -14 | 9 | 65* | 1
COc1cccc(-c2nc(N)nc(SC)c2C#N)c1 | 5 | 25 | -13 | -2 | -7 | -4
Cc1ccc(Cc2c(-c3ccccc3)nc3c4ccccc4ccn23)cc1 | / | / | 67* | 59* | -14 | /
CCc1ccc(NC(=O)C(C)OC(=O)c2cc(=O)[nH]c3ccc(S(=O)(=O)Nc4ccc(F)cc4)cc23)cc1 (stereo not given) | -3 | 10 | 23 | 24 | 18 | -1
O=C(CN1C(=O)c2ccccc2C1=O)Nc1ccc(-c2nc3ccccc3o2)cc1 | 1 | 44 | / | 72* | 13 | 4
O=[N+]([O-])c1ccc(Sc2cc[n+]([O-])c3ccccc23)c([N+](=O)[O-])c1 | -2 | 11 | 3 | 77* | 18 | -6
O=C(NC1CCCCCC1)c1cc(S(=O)(=O)N2CCOCC2)ccc1F | 2 | / | -8 | -11 | -16 | -10
Cn1nc(C(=O)OCC(=O)c2ccc(Cl)cc2)c2ccccc2c1=O | / | / | -10 | 7 | -12 | /
Cc1cccc(/C=C2/Sc3ccc(C(=O)NCCN4CCCC4)cc3NC2=O)c1 | -3 | / | -3 | -10 | 22 | 7
COc1c(C)cccc1C(=O)NC(=S)Nc1ccccc1N1CCCC1 | -2 | / | 68* | 57* | -8 | 6
Cc1ccccc1N1C(=O)C(Cl)=C(N2CCOCC2)C1=O | -2 | / | 2 | 6 | 2 | -6
Cn1cccc1C(=O)OCC(=O)Nc1ccc2c(c1)OCCO2 | / | / | 9 | 71* | 38 | /
COc1ccc2nc3cc(Cl)ccc3c(C#N)c2c1 | 0 | 10 | -44 | -24 | -5 | -2
COc1ccc(C(=O)CC(Nc2ccc([N+](=O)[O-])cc2)c2ccc(Cl)cc2)cc1 (stereo not given) | 1 | 17 | 11 | 53* | 28 | -1
Nc1ncnc2c(C3OC(CO)C(O)C3O)scc12 (stereo not given) | / | / | 65* | 100* | 57* | /
Cc1ccc(S(=O)(=O)N(C(=O)c2ccncc2)c2ccc(OC(=O)c3ccncc3)cc2)cc1 | -7 | 6 | 41 | 41 | -9 | -1
CCOC(=O)c1c(NC(=O)CSc2nnc(-c3c[nH]c4ccccc34)n2CCOC)sc2c1CCCCC2 | 6 | -12 | 3 | 53* | -9 | 17
